# Source: the OligoGym collection
# Molecular target: KLF9
# Experiment: pooled miR-30 sensor sort-seq; sequence = guide strand
# Conditions: shRNA
# Note: reference of the scale not given here.
row,Sequence,sensor-assay potency score (higher = more potent)
1,TTCACCTGTATGCACTCTGTAA,-0.85
2,TTTAGATGACAGATCATGCTGG,0.459
3,TTAATCTCAAAAGTTAACGTGA,0.201
4,TACAGTGTTACAGATCATCTGA,0.728
5,TTTCTCGTGAGAAAACACTTTC,-0.637
6,TTGCAAAACACTACCCTCCTTC,-0.0123
7,TTCGATCGCTTGATCATGCTGG,0.623
8,TTAAACAGTTGTAAAGATCAGT,-0.0225
9,TAAACAAAAATTACTATCCTGC,0.0439
10,TTCTGTACTTAGTGTAACCTTT,-0.287
11,TTAAACACCTGCAATAGTCTTT,0.257
12,TTACAAGTTAGCAAGTTGCTAG,-0.0943
13,TTGTCTTTCACTGACTTTGCTT,-0.214
14,TAGTAGTCCTATTTGAACCATA,-0.845
15,TTCTTTCTTTTTAAACACCTGC,-0.453
16,TTAGTGTTCAATGAACTCTAGT,-0.32
17,TTTATATCCATCTAAGTGCTTG,-0.361
18,TCTACATAACTCTTGCACCTGA,-0.302
19,TTCAGGTCCAACAAGCTCTTGG,-0.253
20,TTGATCTTAGGCTACAATGTGC,-0.659
21,TATCTTGATATAGTAAATCTAA,-0.625
22,TAACTTATTCATCCTCTGCATT,-0.919
23,TTCTGTAATTGTAACTACCAAA,-0.904

# Molecular target: KLHL20
# Experiment: as above
# Conditions: shRNA
row,Sequence,sensor-assay potency score (higher = more potent)
1,TCTCCTGTAAACATAGCTCGGA,-0.114
2,TCATCTACCAAGTCTCTGCATT,-0.755
3,TTGTTCTTCACTGCGAACGTTT,-0.688
4,TTGTTTGTATAAAAGAACCAAG,-1.24
5,TTTGTCTATGAATACAATGAGG,-1.57
6,TACATTTTGCATACCTACCTTT,-0.113
7,TACAGCATAGATCATGTCCTGA,0.298
8,TTGAACACTTGTTCTTCACTGC,0.569
9,TTGAAAATTATTGTGCATCTTG,-0.295
10,TAATTGAGGACGTCTTTCCTGA,0.0524
11,TATGTTGGGTGAACTTGTCTGC,0.299
12,TTCTTCATCACTTTTGATGAGG,-0.804

# Molecular target: KLHL24
# Experiment: as above
# Conditions: shRNA
row,Sequence,sensor-assay potency score (higher = more potent)
1,AAACTTTTCGCTTAGTTGCTGG,-0.446
2,TTCAACTGGATCGTAACAGTAT,-0.312
3,TATTTTTCTATCTCCTACCTAA,0.015
4,TTTACCATTACACACAGACATA,-1.69
5,TATCTATGAATAGTCACACAGC,-1.1
